In all, about 390,000 compounds went through this assay and about 610 (0.16%) were called active. Inconclusive results (about 4%) are left out. Calls follow the shape of the dose curve; as a rule, active = well fitted inhibition curve with a large enough effect; inconclusive = small, poorly fitted or top-dose-only effect, or effect the other way, or another doubt; inactive = no such curve, though single readings can be large or run the other way. This excerpt belongs to a sample that is enriched for actives.
experiment: Nrf2 qHTS screen for inhibitors: counterscreen for cytotoxicity; conditions: A549 ARE-Fluc cells, CellTiter-Fluor viability, 18-24 h; series mostly up to 46 µM; activity change, negative = cytotoxicity: at the top concentration
How it was run: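 Cytotoxicity counterscreen: CellTiter-Fluor fluorescence was measured in A549 ARE_Fluc cells after 18-24 h of compound exposure in a concentration series. The subsequent BugLite luminescent read reports ARE-luciferase activity.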
% is scaled to controls: 0 for no effect and ±100 for the full control effect; potency is read from the fitted curve at half-maximal effect.

| SMILES | activity change, negative = cytotoxicity | Potency |
| --- | --- | --- |
| Cc1c(N=Nc2ccc(N(C)C)cc2)c(=O)n(-c2ccccc2)n1C | – | 18.4 µM (active) |
| CCOc1ccccc1NC(=O)CN1CCCN(Cc2cccc(Cl)c2)S1(=O)=O | -12.6% (inactive) | – |
| COC(=O)c1ccccc1NC(=O)c1ccc(C#N)cc1 | 3.57% (inactive) | – |
| CC(C)c1ccc(/C=C/C(=O)NCCCN2CCOCC2)cc1 | 7.3% (inactive) | – |
| C=C1CCN(C(CC(C)C)C(=O)NCc2cc(OC)c(OC)c(OC)c2)S(=O)(=O)c2ccccc21 (stereo not given) | 10.7% (inactive) | – |
| Cc1cccc(C)c1-n1c(C)cc(/C=C2\C(=O)NN(c3ccccc3)C2=O)c1C | – | 20.6 µM (active) |
| COc1ccc(C2Nc3ccccc3C(=O)N2Cc2ccc(CNC(=O)CO)cc2)cc1COc1ccc(NC(C)=O)cc1 (stereo not given) | -0.576% (inactive) | – |
| O=S(=O)(c1cccc(C(F)(F)F)c1)N1CCN(c2nc(-c3cccs3)nc3ccccc23)CC1 | 0.796% (inactive) | – |
| CCN1CCN(CCCNC(=O)c2ccc3c(c2)sc2nc(-c4ccc(OC)cc4)cn23)CC1 | -2% (inactive) | – |
| O=C1C2C(c3ccccc3)CC=CC2C(c2ccoc2)N1Cc1ccccc1 (stereo not given) | -12.7% (inactive) | – |
| CCc1ccc(NC(=O)N2CCN(C(=O)c3nsc4ccccc34)CC2)cc1 | -8.29% (inactive) | – |
| CCC(C)Nc1oc(-c2ccc(COc3ccc(Cl)cc3)o2)nc1C#N (stereo not given) | -11.5% (inactive) | – |
| CCCS(=O)(=O)N1CCC(n2c(C(F)(F)F)nc3cccnc32)CC1 | -5.29% (inactive) | – |
| CCO/C=C1\C(=O)N(c2ccc(OCC)cc2)C(=O)c2ccccc21 | 1.75% (inactive) | – |
| Cc1ccc(CNc2ncnc3cc(-c4ccc5c(c4)OCO5)ccc23)o1 | -2.54% (inactive) | – |
| CCCN(CCC)C(=O)C1CCCN(c2ncnc3c2nc2n3CCCCC2)C1 (stereo not given) | -13.8% (inactive) | – |
| COc1ccc(Br)cc1C1C2C=CCC(C)C2C(=O)N1Cc1ccccc1 (stereo not given) | -9.11% (inactive) | – |
| COc1ccc(Cn2c(=O)[nH]c3cc(C(=O)N4CCN(C(=O)c5ccco5)CC4)ccc3c2=O)cc1 | 0.466% (inactive) | – |
| COc1cc(/C=N/NC(=O)Nc2ccccc2)ccc1OCCOc1ccccc1C | – | 5.8 µM (active) |
| Cc1ccc(CNS(=O)(=O)c2ccc(C(=O)N(C)C)s2)cc1 | 10.7% (inactive) | – |
| CCN1/C(=C\c2ccc3ccccc3[n+]2CC)Sc2cc(C)ccc21 | – | 23.1 µM (active) |
| CCCCCCC1(C)NC(c2ccc3c(c2)OCO3)=CC(c2ccccc2O)N1 (stereo not given) | 1.15% (inactive) | – |
| Cc1cc(C)n2ncc(C(=O)Nc3cccc(C#N)c3)c2n1 | -5.38% [at 9.26 µM] (inactive) | – |
| CN(C)Cc1cn(-c2ccccc2)nc1-c1ccccc1 | -0.545% (inactive) | – |
| COc1ccc(S(=O)(=O)N2CCCC(C(=O)Nc3ccc(NC(=O)c4ccccn4)cc3)C2)cc1 (stereo not given) | -6.09% (inactive) | – |

| SMILES | activity change, negative = cytotoxicity | Potency |
| --- | --- | --- |
| Cc1ccc(-c2nnc3ccc(SCC(N)=O)nn23)cc1 | -12.6% (inactive) | – |
| COc1ccccc1C(=O)OCc1cc(=O)n2nc(-c3cccs3)sc2n1 | -1.04% (inactive) | – |
| Cc1ccc(C(=O)Nc2nc(-c3ccccc3)ns2)cc1 | -4.23% (inactive) | – |
| O=C(NC(Nc1nc2ccc([N+](=O)[O-])cc2s1)(C(F)(F)F)C(F)(F)F)c1ccccc1 | – | 10.3 µM (active) |
| COC(=O)c1ccccc1S(=O)(=O)Nc1ccc(OC)cc1 | 2.48% (inactive) | – |
| COc1ccc(CN(Cc2ccccc2)C(=O)c2ccc(O)cc2)cc1COc1ccc(NC(C)=O)cc1 | 0.528% (inactive) | – |
| Oc1ccc(Cl)cc1C1C=C(c2ccc3c(c2)OCO3)NC(c2ccc(F)c(Br)c2)N1 (stereo not given) | -3.09% (inactive) | – |
| COc1ccc(C2/C=C\CN(C(=O)c3ccc(C)cc3)C(Cc3ccccc3)C(=O)N2Cc2ccc(F)cc2)cc1 (stereo not given) | -13% (inactive) | – |
| O=S(=O)(c1ccc2c(c1)OCCO2)N1CCN(S(=O)(=O)c2cc(F)ccc2F)CC1 | 5.33% (inactive) | – |
| COc1ccc2c(c1OC)C(=O)OC2Nc1nc(-c2ccccc2)cs1 (stereo not given) | – | 20.6 µM (active) |
| Cc1ccc(NC(=O)c2cc(S(=O)(=O)NCCC3=CCCCC3)ccc2F)cc1C | -27.7% (inactive) | – |
| CCOc1ccc(Br)cc1CSC(=N)N | – | 20.6 µM (active) |
| CC(=O)OCC(NC(=O)C(Cc1ccccc1)NC(=O)OC(C)(C)C)C1OC(n2ccc(=O)[nH]c2=O)C(OC(C)=O)C1OC(C)=O (stereo not given) | -1.95% (inactive) | – |
| CCOc1ccc(CNCc2c(C(=O)O)c(C)n(Cc3cccc(OC)c3)c2C)cc1OC | 0.69% (inactive) | – |
| COc1ccc(CCn2c3c(c(=O)[nH]c2=S)CN(C(C)C)CN3)cc1OC | -0.515% (inactive) | – |
| COc1ccc(C2/C=C\CN(Cc3ccco3)C(C)C(=O)N2Cc2ccc(F)cc2)cc1 (stereo not given) | -0.755% (inactive) | – |
| COc1ccc(-c2nc(=N)sn2-c2ccccc2)cc1 | -0.495% (inactive) | – |
| CCc1cccc(NC(=O)c2cnc(N3CCOCC3)c3ccccc23)c1 | -2.22% (inactive) | – |
| O=C(Nc1ncc([N+](=O)[O-])s1)C1COc2ccccc2O1 (stereo not given) | – | 20.6 µM (active) |
| COc1cc(NC(=O)c2[nH]cnc2C(N)=O)cc(C(=O)Nc2cccc(C(F)(F)F)c2)c1 | – | 20.6 µM (active) |
| CC1CCCCN1CC(=O)N1CCCc2c1c(=O)oc1ccc(OCc3ccccc3)cc21 (stereo not given) | -12% (inactive) | – |
| O=[N+]([O-])c1ccc(S(=O)(=O)N2CCN(c3nc(-c4ccccc4)nc4ccccc34)CC2)cc1 | 10.7% (inactive) | – |
| COc1ccc(C2CC(O)(c3ccccc3)Oc3cc(C)cc(C)c32)cc1 (stereo not given) | -4.87% (inactive) | – |
| COC(=O)Cc1csc(/N=C/c2c(O)n(-c3cccc(C(F)(F)F)c3)c(=O)c3ccccc23)n1 | -0.417% (inactive) | – |
| CCN(CC)/[N+]([O-])=N/Oc1cc(O/[N+]([O-])=N/N2CCCC2CO)c([N+](=O)[O-])cc1[N+](=O)[O-] (stereo not given) | -4.52% (inactive) | – |

| SMILES | activity change, negative = cytotoxicity | Potency |
| --- | --- | --- |
| Cc1c(Cl)cccc1-c1ccc(CNCCCSc2nnnn2C)o1 | -10.9% (inactive) | – |
| COc1ccc(C(=O)N(Cc2ccccc2)Cc2ccc(OC)c(COc3ccc(NC(C)=O)cc3)c2)c(O)c1 | 10.5% (inactive) | – |
| COc1cccc(NC(=O)Nc2ccc3c(c2)N(C)C(=O)c2ccccc2S3)c1 | -3.77% (inactive) | – |
| CCOC(=O)C1CCN(c2ncnc3c2c(-c2ccccc2)cn3-c2cccc(C)c2)CC1 | -2.99% (inactive) | – |
| O=c1ccc2c(-c3ccccc3S(=O)(=O)O)c3ccc(O)c(O)c3oc-2c1O | – | 13 µM (active) |
| O=C(CNC(=O)c1ccccc1)OC(C(=O)Nc1cc([N+](=O)[O-])ccc1F)c1ccccc1 (stereo not given) | -1.23% (inactive) | – |
| COc1ccc(Cn2c(C(=O)O)c(CNCc3cccc(OC)c3)c3ccc(C)cc32)cc1 | – | 8.2 µM (active) |
| Cc1ccc(C)c(CN2C(=O)c3ccccc3S(=O)c3ccc(C(=O)N4CCOCC4)cc32)c1 (stereo not given) | -13.8% (inactive) | – |
| O=C(NCc1ccccn1)[C@]1(C(F)(F)F)C[C@H](CCc2ccccc2)CCCO1 | -1.56% (inactive) | – |
| CCOC(=O)c1c(SCC(=O)Nc2cccc(C)c2C)nc(=O)[nH]c1C | 5.98% (inactive) | – |
| O=C1C(F)N([S+](=O)([O-])c2ccc3c(c2)OCCO3)CCN1[S+](=O)([O-])c1c(F)cccc1F (stereo not given) | 1.53% (inactive) | – |
| CCOC(=O)c1c(C)[nH]c(C)c1S(=O)(=O)N(C)CC(=O)N1CCN(c2ccccc2)CC1 | -2.2% (inactive) | – |
| CC(=O)Nc1ccc(C(=O)Nc2cccc(S(=O)(=O)NC3=NCCC3)c2)cc1 | -0.73% (inactive) | – |
| COc1ccc(-c2ccc3ncnc(NCc4cccs4)c3c2)cc1OC | 0.721% (inactive) | – |
| Cc1cc(C)cc(NC(=O)CCS(=O)(=O)c2cc3c4c(c2)CCN4C(=O)CC3)c1 | 4.58% (inactive) | – |
| O=S1(=O)N=C(Oc2cccc(Br)c2)c2ccccc21 | 0.501% (inactive) | – |
| COc1ccc(-c2nnc(SCC(=O)Nc3ccccc3C)o2)cc1OC | 8.42% (inactive) | – |
| COc1ccc(-c2ccc(C3C4C=CCCC4(C)C(=O)N3Cc3ccccc3)c(F)c2)cc1OC (stereo not given) | -6.6% (inactive) | – |
| Cc1ccc(Cn2ncc3c4sc(C)cc4n(C)c3c2=O)c(C)c1 | -0.122% (inactive) | – |
| C=CCNC(=O)c1ccc2nc(-c3ccco3)c(-c3ccco3)nc2c1 | 1.69% (inactive) | – |
| OCCNc1ncnc2oc(-c3ccco3)c(-c3ccco3)c12 | -3.98% (inactive) | – |
| COc1ccc(CN2CCC(=O)c3ccccc3S2(=O)=O)cc1 | 0.19% (inactive) | – |
| CC(=O)c1ccc(NC(=O)CSc2c(C(C)C)cnc3c2c(=O)n(C)c(=O)n3C)cc1 | 0.808% (inactive) | – |
| CC(=O)Nc1cc(C(=O)NCc2ccc(F)cc2)ccc1Sc1ccc(F)cc1 | -2.42% (inactive) | – |
| CCOC(=O)CC1C(=O)NCCN1c1nc2c(C)cccn2c(=O)c1/C=C1\SC(=S)N(C(C)CC)C1=O (stereo not given) | – | 20.6 µM (active) |

| SMILES | activity change, negative = cytotoxicity | Potency |
| --- | --- | --- |
| O=C(c1ccco1)N(Cc1cccs1)c1ccc(O)cc1 | 18.3% (inactive) | – |
| Cn1nnnc1Sc1ncnc2scc(-c3ccccc3[N+](=O)[O-])c12 | -8.01% (inactive) | – |
| COC(=O)CCc1ccccc1S(=O)(=O)N(CCC(=O)OC)Cc1ccccc1 | -2.64% (inactive) | – |
| Cc1ccc(NS(=O)(=O)c2ccc(C(=O)NCCCN3CCOCC3)cc2)cc1 | 4.68% (inactive) | – |
| Cc1onc(-c2ccc(F)cc2F)c1C(=O)Nc1cccc(C(F)(F)F)c1 | 2.97% (inactive) | – |
| Cc1cc(Nc2cccc(C(F)(F)F)c2)nc2ccc(NC(=O)c3ccc(=O)[nH]c3)cc12 | -1.16% (inactive) | – |
| O=C(c1ccc2c(=O)n(Cc3ccco3)c(=S)[nH]c2c1)N1CCCC1 | -3.84% (inactive) | – |
| CCOC(=O)c1c(C)[nH]c2c1-c1ccccc1C(=O)C2=O | – | 23.1 µM (active) |
| CC(=O)Nc1ccc(S(=O)(=O)N2N=NC3C2C2CC4C3(CN(C(=O)OC(C)(C)C)S4(=O)=O)O2)cc1 (stereo not given) | 3.82% (inactive) | – |
| CNC(=O)c1ccsc1NC(=O)c1ccc(S(=O)(=O)N2CCc3ccccc32)cc1 | -1.06% (inactive) | – |
| Oc1ccc(Cl)cc1C1C=C(c2ccc3c(c2)OCO3)NC(c2c(F)cccc2Cl)N1 (stereo not given) | -10.7% (inactive) | – |
| O=C(Nc1nnc(S(=O)(=O)N2CCCc3ccccc32)s1)c1cccc(F)c1 | -0.547% (inactive) | – |
| C=C1CCN(Cc2ccc(OC)cc2)S(=O)(=O)c2ccccc21 | 1.54% (inactive) | – |
| COc1ccc(N2CCN(S(=O)(=O)c3ccc4c(c3)CC(=O)N4)CC2)cc1 | -0.133% [at 92.2 µM] (inactive) | – |
| COc1cc(OC)c2c(c1C(CCN1CCCCC1)c1ccc(N(C)C)cc1)OC(=O)CC2c1ccc(N(C)C)cc1 (stereo not given) | -5.51% (inactive) | – |
| CCCn1c2ccccc2c2cnn(CC(=O)N3CCCC(C(=O)OCC)C3)c(=O)c21 (stereo not given) | 11% (inactive) | – |
| C/C(Cc1ccccc1)=N\NC(=O)CNC(=O)c1ccccc1Cl | 0.489% (inactive) | – |
| O=C(COc1ccccc1)Nc1ccc(N2CCN(C(=O)c3cccs3)CC2)cc1 | -1.48% (inactive) | – |
| C/C=C/c1ccc(OCCOc2ccc(C=O)cc2OC)c(OC)c1 | -2.78% (inactive) | – |
| COc1ccc(C2=Nn3c(nnc3-c3ccccc3O)SC2)cc1 | -7.21% (inactive) | – |
| COc1ccc2c(CNCCc3ccccc3C)c(C(=O)O)n(Cc3ccccc3C)c2c1 | 2.98% (inactive) | – |
| Cc1cccc(NC(=O)c2ccc3nc(C(C)C)oc3c2)c1C | -2.46% (inactive) | – |
| Cc1ccc(OCCn2c(CNc3ccccc3C)nc3ccccc32)cc1 | -8.35% (inactive) | – |
| O=[S+]([O-])(c1ccc(OC(F)(F)F)cc1)N1CCN([S+](=O)([O-])c2ccc3c(c2)OCCO3)CC1 | -2.24% (inactive) | – |
| CCc1ccccc1NC(=O)N1CCN(C(=O)c2nsc3ccccc23)CC1 | 7.86% (inactive) | – |

Reference: PubChem BioAssay AID504648 (National Center for Advancing Translational Sciences (NCATS), 2011)
